The results in this text go back to PubChem BioAssay AID720706 (Broad Institute, 2013).

The campaign covered roughly 350,000 compounds. About 5,500 (1.6%) were called active.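 The calls were made as follows: active = significant combined selectivity score with lowered wild-type GFP, culture density cut under 30%, mutant RFP and density less affected; inactive = any of these conditions unmet.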 The entries come from a sample that favours actives as a whole.

This test is described as follows: reduced GFP signal of wild-type E. coli, primary screen, bacterial rRNA inhibitor project, GFP/RFP fluorescence, OD600, single point (AID 720706). Conditions: E. coli WT GFP vs humanized-ribosome RFP mutants, 24 h; GFP signal change (wild-type ribosome): stronger effect = lower value, DMSO median 0, no signal -100; OD600 change: measured here: OD600 growth, DMSO median 0, no signal -100; RFP signal change: measured here: RFP humanized mutant strains, DMSO median 0, no signal -100, concentration not given here.
Turning to `N#CC1=C(N)Oc2n[nH]c(CSc3ccccc3)c2C12C(=O)Nc1ccccc12` (stereo not given), the GFP signal change (wild-type ribosome) was -4.64% (inactive), the OD600 change was -0.706% and the RFP signal change was 2.2%.

For the compound `Cc1cc(NC(=O)c2cc3ccccc3o2)no1`, the GFP signal change (wild-type ribosome) was -2.45% (inactive), the OD600 change is 5.97% and the RFP signal change is 7.13%.

Regarding `O=C(C[C@H]1CC[C@@H]2[C@H](COC[C@H](O)CN2S(=O)(=O)c2ccccc2)O1)N1CCOCC1`, the GFP signal change (wild-type ribosome) is 6.11% (inactive), the OD600 change was 11.2% and the RFP signal change worked out at -4.33%.

For `COc1ccc(NC(=O)N2C[C@H](O)COC[C@@H]3O[C@@H](CC(=O)NCc4ccccc4OC)CC[C@H]32)cc1`, the GFP signal change (wild-type ribosome) was -1.91% (inactive), the OD600 change amounted to -2.52% and the RFP signal change came to -1.31%.

For the compound `COc1cc(CN2CC3(CN(S(=O)(=O)c4cccs4)C3)c3c(n(C)c4cc(OC)ccc34)[C@H]2CO)cc(OC)c1`, the GFP signal change (wild-type ribosome) is 4.45% (inactive), the OD600 change was -5.95% and the RFP signal change was -2.78%.

With `c1ccc2sc(NN=C3CCCC3)nc2c1`, the GFP signal change (wild-type ribosome) was -34.8% (active), the OD600 change was -19.9% and the RFP signal change was 0.135%.

Take `CCc1ccccc1NC(=O)CN(C)C(=O)c1cc(C2CC2)nn1-c1ccccc1`: the GFP signal change (wild-type ribosome) is -2.02% (inactive), the OD600 change was -16.5% and the RFP signal change came to 3.78%.

Regarding `FC(F)Oc1ccc(NC(=S)NCc2ccco2)cc1Cl`, the GFP signal change (wild-type ribosome) was -29.1% (active), the OD600 change was -8.22% and the RFP signal change is 5.68%.

As to `COCC(=O)N1CC(=O)N2[C@H](C1)[C@H](c1ccc(C#CC3CCCCC3)cc1)[C@@H]2CO`, the GFP signal change (wild-type ribosome) is 2.23% (inactive), the OD600 change was 2.33% and the RFP signal change was 1.49%.

On to `CCn1c(NC(=O)c2nn(C)cc2Br)nc2ccccc21`, for which the GFP signal change (wild-type ribosome) is -17.8% (active), the OD600 change was -7.54% and the RFP signal change stood at 6.47%.

With `Cc1noc(C)c1S(=O)(=O)Nc1ccc2c(c1)C(=O)N([C@H](C)CO)C[C@H](C)[C@H](CN(C)C(=O)CCC(F)(F)F)OCCCC[C@H](C)O2`, the GFP signal change (wild-type ribosome) was -2.98% (inactive), the OD600 change was -4.46% and the RFP signal change is 0.03%.

Take `COc1cccc(NC(=O)Nc2ccc3c(c2)OC[C@@H](C)NC[C@@H](C)[C@H](OC)CN(C)C3=O)c1`: the GFP signal change (wild-type ribosome) is 0.255% (inactive), the OD600 change is 0.1% and the RFP signal change is 2.58%.

Regarding `COc1ccc(CNC(=O)C[C@@H]2CC[C@H](NC(=O)c3cccc(F)c3)[C@H](CO)O2)cc1`, the GFP signal change (wild-type ribosome) is -0.639% (inactive), the OD600 change was 4.63% and the RFP signal change was 0.956%.

On to `O=C(NCCc1c[nH]c2ccccc12)C1CCN(Cc2ccc(Br)cc2)CC1`, for which the GFP signal change (wild-type ribosome) was -52.8% (inactive), the OD600 change was -78.6% and the RFP signal change was -12.4%.

With `CCC(CC)c1nnc(NC(=O)C2CCN(C(=O)c3ccco3)CC2)s1`, the GFP signal change (wild-type ribosome) was -22.2% (active), the OD600 change is -16.6% and the RFP signal change is -5.86%.

In the case of `CCCSC1=C(C#N)C(c2ccccc2C)C(C(=O)OC)C(=O)N1` (stereo not given), the GFP signal change (wild-type ribosome) is -10.9% (inactive), the OD600 change came out at -3.33% and the RFP signal change was -1.26%.

`COc1ccc(NC(=O)N2CCC(Cc3ccccc3)CC2)cc1`: the GFP signal change (wild-type ribosome) was -3.82% (inactive), the OD600 change is -5.59% and the RFP signal change is -1.73%.

For the compound `N#Cc1ccc(CSc2ncccn2)cc1`, the GFP signal change (wild-type ribosome) was -4.06% (inactive), the OD600 change was determined as -1.11% and the RFP signal change is -0.806%.

`O=C([C@H]1[C@H](CO)[C@H]2Cn3c(ccc(-c4ccccc4)c3=O)[C@@H]1N2Cc1cccnc1)N1CCOCC1`: the GFP signal change (wild-type ribosome) is 5.29% (inactive), the OD600 change was determined as 5.22% and the RFP signal change came to 0.504%.

On to `COc1cnc(-c2ccccn2)nc1Oc1ccc(C(C)(C)C)cc1`, for which the GFP signal change (wild-type ribosome) is -55.5% (inactive), the OD600 change worked out at -80% and the RFP signal change was -19.6%.

Take `CCCNC(=O)c1cc2c(c(-c3cccc(-c4ccc(F)cc4)c3)n1)[C@@H](CCO)N([S@](=O)C(C)(C)C)C2`: the GFP signal change (wild-type ribosome) was -7.84% (inactive), the OD600 change is -6.59% and the RFP signal change came out at 26.4%.

For the compound `COc1ccc(C#Cc2cnc3c(c2)C(=O)N([C@H](C)CO)C[C@H](C)[C@H](CN(C)S(=O)(=O)c2ccc(F)cc2)O3)cc1OC`, the GFP signal change (wild-type ribosome) is -1.5% (inactive), the OD600 change was 6.11% and the RFP signal change is 0.148%.

Take `CC(C)(C)NC(=O)NC(=O)CN1CCC(Cc2ccccc2)CC1`: the GFP signal change (wild-type ribosome) was -31.9% (active), the OD600 change was -22.7% and the RFP signal change is -1.62%.

Regarding `C/C=C/c1ccc([C@@H]2[C@@H](CO)N3C(=O)CN(C(=O)Nc4cccc(OC)c4)C[C@@H]23)cc1`, the GFP signal change (wild-type ribosome) was -1.73% (inactive), the OD600 change amounted to -7.8% and the RFP signal change was 3.44%.

For `O=C(NC(=S)Nc1ccc(Cl)cc1Cl)C1CC1`, the GFP signal change (wild-type ribosome) was -7.95% (inactive), the OD600 change was -11.5% and the RFP signal change is 2.17%.

For the compound `C[C@@H]1CN([C@H](C)CO)S(=O)(=O)c2ccc(C3=CCCC3)cc2O[C@H]1CN(C)Cc1ccccc1F`, the GFP signal change (wild-type ribosome) is -1.53% (inactive), the OD600 change amounted to 5.49% and the RFP signal change is -3.33%.

On to `COc1ccc2c3c([nH]c2c1)[C@H](CO)N(C(=O)CN1CCOCC1)CC31CN(C(C)=O)C1`, for which the GFP signal change (wild-type ribosome) is 3.07% (inactive), the OD600 change came to 2.55% and the RFP signal change was 0.589%.

For `COC(=O)c1c(C(=O)OC)c2n(c1C)CCS2`, the GFP signal change (wild-type ribosome) is -22.3% (active), the OD600 change was -9.31% and the RFP signal change is -5.79%.

With `Cc1cc(N2CCN(C)CC2)nc2ccc(NC(=S)N3CCOCC3)cc12`, the GFP signal change (wild-type ribosome) was 2.14% (inactive), the OD600 change was 1.93% and the RFP signal change came out at -1.37%.

For `C[C@@H]1CN([C@H](C)CO)C(=O)c2cc(-c3cccc(F)c3)cnc2O[C@H]1CN(C)C(=O)Nc1ccccc1F`, the GFP signal change (wild-type ribosome) was -2.5% (inactive), the OD600 change is -5.06% and the RFP signal change is -1.42%.
